# PubChem BioAssay AID2071 (Sanford-Burnham Center for Chemical Genomics, 2009)
# About 1,700 (0.61%) of roughly 280,000 compounds were called active. For the sample, actives were picked, then their nearest neighbours and some compounds at random. Unmarked numbers belong to inactive results. Rule as the data show it: active = inhibition mostly above about 24% (no sharp cut-off); inactive = mostly below about 32%.
# Experiment: NALP1 inflammasome inhibitors in reconstituted yeast, colorimetric, S. cerevisiae, triplicate retest (AID 2071)
# Conditions: S. cerevisiae NALP1/ASC/caspase-1 growth, X-gal OD620, 72 h, active compounds read high; at 10 µM unless noted
row,Structure (SMILES),inhibition
1,Cc1cc(NC(=O)c2ccccc2C)no1,17%
2,O=C(NCc1cccs1)C1CCN(S(=O)(=O)c2ccc(Cl)cc2)CC1,23.6% (active)
3,Cc1nc(NCc2ccccc2)c(C(N)=O)c2c1COC(C)(C)C2,37.7% (active)
4,COc1ccc(-c2c(C#Cc3ccccc3)c3ccccc3n2C)cc1,15.3%
5,CCOCCCNC(=O)C(NC(=O)CNC(=O)c1ccccc1)c1ccc(OC)cc1 (stereo not given),-2.8%
6,Cn1c(SCC(=O)c2ccc(F)cc2)nnc1-c1ccccn1,4.2%
7,COCc1c(N)c(C)nc(Cl)c1C#N,-22.9%
8,CCOCCCNC(=O)C(NC(=O)c1ccccc1O)c1ccccc1 (stereo not given),-7.8%
9,COc1ccc(N2C(=O)C3CCCN3C2c2cccs2)cc1 (stereo not given),11.5%
10,O=C(NCc1cccs1)C1CCN(S(=O)(=O)c2ccc3c(c2)OCCO3)CC1,-1.6%
11,Cn1c(SCC(=O)Nc2ccc(Br)cc2F)nnc1-c1ccco1,31.1% (active)
12,CN(c1ccc(O)cc1)c1nc(-c2cccnc2)cs1,12.3%
13,COc1ccc(CCNC(=O)C(=O)NCC2OCCN2S(=O)(=O)c2cccs2)cc1OC (stereo not given),0.8%
14,CCc1ccc(/C=N/NC(=O)c2nnn(-c3nonc3N)c2CN2CCc3ccccc32)cc1,0%
15,Cc1nc(Cl)c(C#N)c2c1CCCC2,41.9% (active)
16,Cc1ccc(S(=O)(=O)N2CCN=C2SCc2c(F)cccc2Cl)cc1,14.5%
17,CC(=O)Nc1ccc(NC(=O)CS(=O)(=O)c2cn(CC(=O)N3CCCCC3)c3ccccc23)cc1,5.8%
18,CCCCNC(=O)CSc1nnc(-c2ccco2)n1C,10.9%
19,Cc1ccc(-n2c(SCC(=O)NCCC3=CCCCC3)nc3n[nH]c(C)c3c2=N)cc1Cl,39.4% (active)
20,O=C(NC(=S)Nc1ccc(Cl)cc1Cl)C1CC1,10.6%
21,COc1ccc(C2C(C(C)=O)=C(O)C(=O)N2Cc2cccnc2)cc1 (stereo not given),33.6% (active)
22,O=C(Nc1ccc(C(=O)N2CCOCC2)cc1)Nc1cccc(C(F)(F)F)c1,-1.5%

row,Structure (SMILES),inhibition
1,Cc1ccccc1NC(=O)NCc1ccco1,23.9%
2,O=C(NCc1ccc(Cl)cc1)C1CCN(S(=O)(=O)c2cccs2)CC1,4%
3,CCCCNC(=O)CSc1nc2n[nH]c(C)c2c(=N)n1-c1cccc(Cl)c1C,-3.5%
4,O=C(CN1CCN(C(=O)C2CCCO2)CC1)Nc1c(Cl)cccc1Cl (stereo not given),17.6%
5,Cn1c(SCC(=O)C(C)(C)C)nnc1-c1ccccn1,43.3% (active)
6,CC1(C)Cc2cccc(OCC(=O)NCc3ccccc3)c2O1,-5.5%
7,Cc1nc(NCCN)c(C#N)c2c1COC(C)(C)C2,8.1%
8,C=CS(=O)c1sc(Cl)c(N2CCOCC2)c1[N+](=O)[O-] (stereo not given),37.6% (active)
9,CCOCCCNC(=O)C(NC(=O)c1ccc(=O)[nH]c1)c1ccc(Cl)cc1 (stereo not given),38.8% (active)
10,CC(C)(C)c1ccc(NC(=O)NCc2ccco2)cc1,21.4%
11,CC(C)Cc1nc(Cl)c(C#N)c2c1CCC2,8%
12,CC(C)CC(=O)NC(=S)Nc1cc(C(=O)O)ccc1Cl,11.6%
13,COc1ccccc1C(=O)COC(=O)CNS(=O)(=O)c1ccc(NC(C)=O)cc1,16.9%
14,Cn1c(SCC(=O)c2cccs2)nnc1-c1ccco1,14.7%
15,COc1cc(C2C(C(=O)c3ccc(C)o3)=C(O)C(=O)N2Cc2cccnc2)ccc1O (stereo not given),-2.8%
16,COc1ccc(-n2nc(C(=O)NCC(=O)N3CCN(c4ccccc4OC)CC3)c3ccccc3c2=O)c(OC)c1,20.4%
17,CC(C)CC(=O)NC(=S)Nc1ccc(F)cc1F,42.9% (active)
18,COc1cccc(CNc2ncc(-c3ccccc3)n2C)c1,-8.5%
19,CCOCCCNC(=O)C(NC(=O)c1ccc(=O)[nH]c1)c1ccc(C)cc1 (stereo not given),-4%
20,CCn1c(SCC(=O)NC2CC2)nnc1-c1ccccn1,20%
21,O=C(NCC(=O)N1CCN(c2ncc(C(F)(F)F)cc2Cl)CC1)c1ccc(Br)o1,6.1%
22,O=C(NCCCc1ccccc1)C(=O)NCC1OCCN1S(=O)(=O)c1ccccc1 (stereo not given),-4.3%

row,Structure (SMILES),inhibition
1,COc1ccc(N(C)C(=O)C2CCN(S(=O)(=O)c3cccc4nsnc34)CC2)cc1,9.7%
2,Cc1ccccc1C(=O)NC(=S)NC1CC1,12.2%
3,COc1ccc(N2C(=O)C3CCCN3C2c2cccc(OC)c2)cc1 (stereo not given),-8.3%
4,Cc1cccc(NC(=O)c2ccc(S(=O)(=O)N(C)CC3CCCO3)cc2)c1C (stereo not given),15.7%
5,CC(=O)c1ccc(NC(=S)NC(=O)CC(C)C)cc1,27.8%
6,COc1cccc(NC(=O)[C@H](Cc2c[nH]c3ccccc23)NC(=O)[C@@H]2Cc3ccccc3CN2)c1,17.2%
7,COc1cccc(-n2c(SCC(=O)NC3CCCCC3)nc3n[nH]c(C)c3c2=N)c1,-7.2%
8,Cc1ccc(NC(=O)c2cc3ccccc3o2)cc1,8.6%
9,O=C(CN1CCCCCC1)Nc1ccc(Br)cc1[N+](=O)[O-],-4.1%
10,Cc1[nH]n(C(N)=S)c(=O)c1N=Nc1ccc(Cl)cc1Cl,0.4%
11,O=C(CCCCCn1c(=S)[nH]c2ccsc2c1=O)NC1CCCCC1,-20.3%
12,FC(F)(F)c1nnc2c3ccccc3c(Cl)nn12,2.1%
13,O=C(Nc1nnc(C2CC2)s1)c1cc(Cl)sc1Cl,5.9%
14,CC(C)(C)NC(=O)NCc1ccco1,41.4% (active)
15,CCOCCCNC(=O)C(NC(=O)Cc1c[nH]c2ccccc12)c1ccc(OC)cc1 (stereo not given),6.3%
16,CC1Cc2cc(/C(O)=C3\C(=O)C(=O)N(Cc4cccnc4)C3c3ccccc3F)ccc2O1 (stereo not given),29.4%
17,Cc1ccc(-n2ncc(C(=O)NC3CC3)c2C2CCN(C(=O)OC(C)(C)C)CC2)c(C)c1,-2.6%
18,COc1ccc(C2C(C(C)=O)=C(O)C(=O)N2CCc2c[nH]c3ccccc23)cc1 (stereo not given),5.6%
19,CCOCCCNC(=O)C(NC(=O)CNC(=O)c1ccccc1)c1ccc(C)cc1 (stereo not given),38.2% (active)
20,COc1ccc(NCCc2ccccn2)cc1,8.9%
21,COc1ccc(N2C(=O)C3CCCN3C2c2cc(OC)c(OC)cc2OC)cc1 (stereo not given),41.6% (active)
